Measured values taken from PubChem BioAssay.
The source made the active and inactive calls.

How the values were obtained:
[1] = test system: PRMT1 (protein arginine N-methyltransferase 1); test: PRMT1 binders on small-molecule microarrays, primary screen, biochemical, small-molecule microarray, 635 nm fluorescence (AID 1088); details: small-molecule microarray binding, higher = more signal;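 further: binding of Prmt1 protein to compounds spotted on small-molecule microarray slides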
[2] = yeast growth modulation, basal conditions, primary screen, YJM789 clinical isolate, OD600, 24 h (AID 1089);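 further: growth of clinical yeast isolate S. cerevisiae YJM 789 seeded 1000 cells per well; test concentration not given here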; details: S. cerevisiae YJM789 growth, higher = more signal, called active from +8 up or from −8 down
[3] = fission yeast growth modulation, primary screen, strain 972, OD600, 24 h, no modulator (AID 1090);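 further: basal condition with compound alone and no growth modifier present; test concentration not given here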; details: S. pombe 972 growth, higher = more signal, called active from +8 up or from −8 down
[4] = S. cerevisiae growth modulation with rapamycin, primary screen, strain BY4716, OD600, 96 h (AID 1091); details: higher = more signal, called active from +8 up or from −8 down; further: test concentration not given here
[5] = target: Torsin-1A-interacting protein 2 (Homo sapiens) (UniProt Q8NFQ8); test: LULL1 binders on small-molecule microarray, primary screen, cell lysate, human LULL1 lysate, 635/667 nm fluorescence (AID 1092); details: hLULL1 lysate binding, 635 nm fluorescence, higher = more signal;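 further: probe is lysate of COS7 cells overexpressing human LULL1; score merges per-feature 667 nm fluorescence with signal-to-noise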
Sequence of Torsin-1A-interacting protein 2 (Homo sapiens) (Q8NFQ8 whole entry, looked up): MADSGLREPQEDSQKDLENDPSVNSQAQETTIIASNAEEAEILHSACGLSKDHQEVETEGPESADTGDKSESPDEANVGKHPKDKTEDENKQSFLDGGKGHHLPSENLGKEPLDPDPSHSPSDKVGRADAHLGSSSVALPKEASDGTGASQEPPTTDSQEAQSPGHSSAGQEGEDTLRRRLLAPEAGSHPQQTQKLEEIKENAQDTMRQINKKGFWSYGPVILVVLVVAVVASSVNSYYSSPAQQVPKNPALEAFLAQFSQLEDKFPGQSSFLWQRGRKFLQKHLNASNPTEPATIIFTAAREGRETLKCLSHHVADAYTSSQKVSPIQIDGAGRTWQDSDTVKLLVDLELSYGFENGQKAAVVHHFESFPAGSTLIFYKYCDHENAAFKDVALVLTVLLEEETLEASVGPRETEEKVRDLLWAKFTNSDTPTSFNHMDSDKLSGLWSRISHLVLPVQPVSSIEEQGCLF

[6] = E. coli growth modulation, two-sided OD650, primary screen, E. coli filamentation project, strain DRC41, 24 h (AID 1093); details: OD650, 24 h, higher = more signal, called active from +8 up or from −8 down;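 further: MC1000 strain lacking acrAB efflux and sulA so SOS filamentation is blocked; test concentration not given here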
[7] = small-molecule microarray binders of probe aLefty2, primary screen, biochemical, biotinylated probe, 635/667 nm fluorescence (AID 1094); details: higher = more signal;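 further: score merges spot fluorescence near 667 nm with spot signal-to-noise ratio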
[8] = test system: Noggin (protein binding on small-molecule microarray); test: Noggin binders on small-molecule microarray, primary screen, biochemical, 635/667 nm fluorescence (AID 1095); details: 635 nm fluorescence, higher = more signal;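 further: score merges 667 nm feature fluorescence with signal to noise over triplicate slides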
[9] = target: Neurogenic locus notch homolog protein 3 (Homo sapiens) (UniProt Q9UM47); test: NOTCH3 binders on small-molecule microarray, primary screen, biochemical, 635/667 nm fluorescence (AID 1096); details: NOTCH3 binding, 635 nm fluorescence, higher = more signal
Sequence of Neurogenic locus notch homolog protein 3 (Homo sapiens) (Q9UM47 whole entry, looked up): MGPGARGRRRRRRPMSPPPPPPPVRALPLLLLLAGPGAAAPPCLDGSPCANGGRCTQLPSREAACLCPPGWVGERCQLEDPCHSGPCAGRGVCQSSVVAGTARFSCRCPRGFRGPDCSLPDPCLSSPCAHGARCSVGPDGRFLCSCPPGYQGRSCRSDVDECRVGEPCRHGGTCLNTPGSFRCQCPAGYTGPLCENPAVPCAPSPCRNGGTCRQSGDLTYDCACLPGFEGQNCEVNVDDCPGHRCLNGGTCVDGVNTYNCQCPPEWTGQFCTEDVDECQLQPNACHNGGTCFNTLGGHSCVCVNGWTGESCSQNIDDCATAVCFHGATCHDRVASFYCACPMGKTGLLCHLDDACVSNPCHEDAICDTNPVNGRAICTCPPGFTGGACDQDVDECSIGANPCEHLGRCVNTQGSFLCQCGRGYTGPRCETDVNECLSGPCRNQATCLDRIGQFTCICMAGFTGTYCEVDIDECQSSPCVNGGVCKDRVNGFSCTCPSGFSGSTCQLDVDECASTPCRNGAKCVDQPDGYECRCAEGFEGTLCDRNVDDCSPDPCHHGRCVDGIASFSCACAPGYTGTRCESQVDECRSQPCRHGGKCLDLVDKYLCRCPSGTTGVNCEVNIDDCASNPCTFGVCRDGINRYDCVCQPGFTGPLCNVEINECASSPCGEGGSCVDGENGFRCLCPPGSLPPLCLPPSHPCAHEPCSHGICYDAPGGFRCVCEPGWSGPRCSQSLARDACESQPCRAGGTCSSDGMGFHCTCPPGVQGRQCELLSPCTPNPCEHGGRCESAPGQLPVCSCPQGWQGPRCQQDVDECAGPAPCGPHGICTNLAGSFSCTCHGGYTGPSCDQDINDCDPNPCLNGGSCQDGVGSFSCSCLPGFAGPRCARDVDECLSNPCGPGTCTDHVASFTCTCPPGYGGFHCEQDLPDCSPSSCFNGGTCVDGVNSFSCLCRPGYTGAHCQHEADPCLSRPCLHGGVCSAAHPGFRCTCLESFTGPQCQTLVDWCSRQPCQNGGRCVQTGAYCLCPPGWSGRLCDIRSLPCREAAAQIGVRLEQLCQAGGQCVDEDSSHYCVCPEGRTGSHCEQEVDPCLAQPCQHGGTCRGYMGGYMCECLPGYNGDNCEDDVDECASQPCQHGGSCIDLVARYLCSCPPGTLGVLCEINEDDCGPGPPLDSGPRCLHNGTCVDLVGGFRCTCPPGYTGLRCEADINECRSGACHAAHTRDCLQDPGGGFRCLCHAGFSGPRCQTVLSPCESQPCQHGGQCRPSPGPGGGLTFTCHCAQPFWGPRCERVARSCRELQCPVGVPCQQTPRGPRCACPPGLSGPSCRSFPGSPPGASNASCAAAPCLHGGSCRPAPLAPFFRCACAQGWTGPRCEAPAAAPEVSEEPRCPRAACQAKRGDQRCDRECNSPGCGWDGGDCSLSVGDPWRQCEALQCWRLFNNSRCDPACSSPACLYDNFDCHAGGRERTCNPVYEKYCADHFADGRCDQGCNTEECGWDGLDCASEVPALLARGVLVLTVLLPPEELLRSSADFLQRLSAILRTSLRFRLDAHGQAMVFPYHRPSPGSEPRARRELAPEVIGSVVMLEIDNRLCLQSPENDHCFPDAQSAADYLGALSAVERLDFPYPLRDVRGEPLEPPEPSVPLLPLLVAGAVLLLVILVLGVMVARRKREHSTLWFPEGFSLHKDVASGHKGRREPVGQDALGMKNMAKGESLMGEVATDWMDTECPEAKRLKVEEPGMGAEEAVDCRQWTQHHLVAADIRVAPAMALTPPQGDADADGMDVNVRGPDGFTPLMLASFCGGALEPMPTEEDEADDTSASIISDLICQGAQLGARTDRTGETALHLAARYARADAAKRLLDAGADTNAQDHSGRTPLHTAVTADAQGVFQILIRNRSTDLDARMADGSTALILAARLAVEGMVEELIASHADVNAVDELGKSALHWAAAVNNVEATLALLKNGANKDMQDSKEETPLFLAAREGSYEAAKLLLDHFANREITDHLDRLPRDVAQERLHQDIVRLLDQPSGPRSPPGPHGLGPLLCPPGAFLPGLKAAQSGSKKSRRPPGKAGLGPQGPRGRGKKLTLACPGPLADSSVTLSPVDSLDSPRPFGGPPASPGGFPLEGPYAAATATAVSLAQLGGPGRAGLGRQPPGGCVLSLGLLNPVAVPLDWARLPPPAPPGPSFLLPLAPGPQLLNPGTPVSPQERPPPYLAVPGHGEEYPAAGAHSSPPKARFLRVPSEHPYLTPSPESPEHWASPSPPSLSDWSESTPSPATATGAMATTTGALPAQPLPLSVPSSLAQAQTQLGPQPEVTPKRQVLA

[10] = small-molecule microarray binders of probe aEGFR, primary screen, biochemical, biotinylated probe, 635/667 nm fluorescence (AID 1097); details: higher = more signal;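 further: probe is a biotinylated anti-EGFR antibody binding compounds printed on slides; score combines fluorescence near 667 nm and signal to noise of each spot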
[11] = test system: Plasmodium falciparum Sir2 (PF13_0152, Sir2A); test: pfSir2 binders on small-molecule microarrays, primary screen, biochemical, small-molecule microarray, 635 nm fluorescence (AID 1098); details: small-molecule microarray binding, fluorescence 635 nm; higher = more signal;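 further: score merges spot fluorescence intensity with its signal-to-noise ratio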
[12] = small-molecule microarray binders of probe aDKK1, primary screen, biochemical, biotinylated probe, 635/667 nm fluorescence (AID 1099); details: higher = more signal;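 further: score merges 667nm spot fluorescence with signal to noise across triplicate slides; reference of the scale not given here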
[13] = small-molecule microarray binders of probe aCHRDL2, primary screen, biochemical, biotinylated probe, 635/667 nm fluorescence (AID 1100); details: higher = more signal
[14] = splicing luciferase reporter signal modulators, primary screen, spliceosome inhibition project, cell-based, HEK293, splice +/- reporter (AID 1101); details: luminescence, 24 h, higher = more signal, called active from +8 up or from −8 down;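 further: HEK293 cells carrying a splicing-competent luciferase reporter gene; test concentration not given here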
[15] = target: Fibroblast growth factor 10 (Homo sapiens) (UniProt O15520); test: FGF10 binders on small-molecule microarrays, primary screen, biochemical, small-molecule microarray, 635 nm fluorescence (AID 1102); details: FGF10 binding, fluorescence 635 nm, higher = more signal
Sequence of Fibroblast growth factor 10 (Homo sapiens) (O15520 whole entry, looked up): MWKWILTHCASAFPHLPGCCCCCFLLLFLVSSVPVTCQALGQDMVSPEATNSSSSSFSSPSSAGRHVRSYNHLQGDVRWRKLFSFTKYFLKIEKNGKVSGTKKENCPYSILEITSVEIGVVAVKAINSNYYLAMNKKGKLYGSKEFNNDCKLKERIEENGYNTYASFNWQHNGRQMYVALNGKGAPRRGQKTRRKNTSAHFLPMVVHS

[16] = test system: glycogen synthase kinase-3 (GSK3A per assay name; protocol says GSK3B); test: GSK3 binders on small-molecule microarrays, primary screen, biochemical, small-molecule microarray, 635 nm fluorescence, GSK3A (AID 1103); details: small-molecule microarray binding, fluorescence 635 nm; higher = more signal; further: the record names both GSK3A and GSK3B
[17] = target: Epidermal growth factor receptor (Homo sapiens) (UniProt P00533); test: EGFR binders on small-molecule microarrays, primary screen, biochemical, small-molecule microarray, 635 nm fluorescence (AID 1104); details: EGFR binding, higher = more signal;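 further: score merges 667 nm emission intensity with spot signal to noise over triplicate slides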
Sequence of Epidermal growth factor receptor (Homo sapiens) (P00533 whole entry, looked up): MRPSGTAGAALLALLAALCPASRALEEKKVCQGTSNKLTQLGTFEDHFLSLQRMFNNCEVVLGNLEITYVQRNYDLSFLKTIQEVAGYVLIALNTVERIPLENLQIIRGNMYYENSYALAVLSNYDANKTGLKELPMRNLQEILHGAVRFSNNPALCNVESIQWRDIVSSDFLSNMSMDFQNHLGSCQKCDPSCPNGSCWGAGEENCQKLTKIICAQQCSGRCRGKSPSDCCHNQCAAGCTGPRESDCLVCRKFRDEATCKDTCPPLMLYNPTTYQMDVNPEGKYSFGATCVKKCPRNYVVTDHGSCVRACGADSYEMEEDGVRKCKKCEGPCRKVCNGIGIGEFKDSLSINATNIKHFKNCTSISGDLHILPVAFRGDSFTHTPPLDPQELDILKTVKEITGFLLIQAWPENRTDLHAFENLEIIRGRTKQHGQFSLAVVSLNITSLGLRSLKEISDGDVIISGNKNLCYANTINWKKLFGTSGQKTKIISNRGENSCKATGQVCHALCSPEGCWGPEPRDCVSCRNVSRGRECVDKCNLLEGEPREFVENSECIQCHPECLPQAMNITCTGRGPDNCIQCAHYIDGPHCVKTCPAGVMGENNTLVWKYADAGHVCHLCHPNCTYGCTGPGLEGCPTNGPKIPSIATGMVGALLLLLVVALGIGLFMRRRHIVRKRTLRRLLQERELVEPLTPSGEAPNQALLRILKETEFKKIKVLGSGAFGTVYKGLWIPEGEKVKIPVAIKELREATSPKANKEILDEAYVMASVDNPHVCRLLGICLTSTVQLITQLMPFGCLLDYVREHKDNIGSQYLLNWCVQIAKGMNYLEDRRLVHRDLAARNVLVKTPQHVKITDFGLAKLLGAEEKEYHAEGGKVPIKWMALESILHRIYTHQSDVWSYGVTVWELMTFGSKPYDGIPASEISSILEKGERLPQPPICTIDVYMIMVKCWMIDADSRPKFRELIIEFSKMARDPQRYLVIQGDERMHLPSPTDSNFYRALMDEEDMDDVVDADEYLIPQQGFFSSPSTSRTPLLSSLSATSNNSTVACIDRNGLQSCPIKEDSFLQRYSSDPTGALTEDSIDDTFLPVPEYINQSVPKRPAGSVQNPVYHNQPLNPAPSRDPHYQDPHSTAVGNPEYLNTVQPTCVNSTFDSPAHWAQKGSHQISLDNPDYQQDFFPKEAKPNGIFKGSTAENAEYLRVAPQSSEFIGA

[18] = target: Follistatin-related protein 3 (Homo sapiens) (UniProt O95633); test: FSTL3 binders on small-molecule microarrays, primary screen, biochemical, small-molecule microarray, 635 nm fluorescence (AID 1105); details: FSTL3 binding, higher = more signal;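 further: score merges emission near 667 nm and signal to noise per printed spot across three slides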
Sequence of Follistatin-related protein 3 (Homo sapiens) (O95633 whole entry, looked up): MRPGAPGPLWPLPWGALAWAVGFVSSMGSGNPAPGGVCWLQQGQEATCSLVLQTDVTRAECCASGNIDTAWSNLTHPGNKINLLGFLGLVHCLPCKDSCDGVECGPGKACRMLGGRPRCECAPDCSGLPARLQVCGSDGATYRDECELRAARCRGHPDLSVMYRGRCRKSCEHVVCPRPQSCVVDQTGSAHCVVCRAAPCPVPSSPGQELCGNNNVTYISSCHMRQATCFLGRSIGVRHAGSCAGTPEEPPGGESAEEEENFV

[19] = target: Dickkopf-related protein 1 (Homo sapiens) (UniProt O94907); test: DKK1 binders on small-molecule microarrays, primary screen, biochemical, small-molecule microarray, 635 nm fluorescence scan (AID 1106); details: DKK1 binding, higher = more signal;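 further: score merges emission near 667 nm with signal to noise over three replicate slides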
Sequence of Dickkopf-related protein 1 (Homo sapiens) (O94907 whole entry, looked up): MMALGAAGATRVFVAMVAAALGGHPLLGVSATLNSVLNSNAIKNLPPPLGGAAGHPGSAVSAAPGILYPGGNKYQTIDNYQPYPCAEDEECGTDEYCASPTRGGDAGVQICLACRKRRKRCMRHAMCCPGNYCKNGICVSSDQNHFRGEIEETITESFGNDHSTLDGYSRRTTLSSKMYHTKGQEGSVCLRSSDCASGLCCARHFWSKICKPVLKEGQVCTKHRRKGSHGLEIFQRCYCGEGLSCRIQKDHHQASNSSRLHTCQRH

[20] = test system: Inhibin beta A chain (activin A); test: INHBA (activin A) binders on microarrays, primary screen, biochemical, small-molecule microarray, 635 nm fluorescence scan (AID 1107); details: small-molecule microarray binding, higher = more signal;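 further: mouse activin A protein probed at 4.33 µg/mL on printed slides; score merges bound-protein fluorescence near 667 nm with spot signal-to-noise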

SMILES | composite z-score [1] | z-score [2] | z-score [3] | z-score [4] | composite z-score [5] | z-score [6] | composite z-score [7] | composite z-score [8] | composite z-score [9] | composite z-score [10] | composite z-score [11] | composite z-score [12] | composite z-score [13] | z-score [14] | composite z-score [15] | composite z-score [16] | composite z-score [17] | composite z-score [18] | composite z-score [19] | composite z-score [20]
CS(=O)(=O)CCOC(=O)C1=CC(CCCO)=CC(C2CC2)N(Cc2cccc(OC(F)(F)F)c2)C=C1C(=O)OCCS(C)(=O)=O (stereo not given) | 0.757 | -0.725 (inactive) | -2.34 (inactive) | -1.75 (inactive) | 2.29 | -0.917 (inactive) | 0.203 | -0.0678 | 0.0213 | -0.106 | 1.09 | 0.0231 | -0.0768 | 0.155 (inactive) | 0.039 | 0.306 | -0.0252 | 0.054 | -0.325 | 0.911
Cc1ccc(S[C@]2(C(=O)NC(C)C)CC(=O)N(Cc3ccccc3Cl)[C@@H]2c2ccc(CO)cc2)cc1 | -0.577 | -0.651 (inactive) | -1.13 (inactive) | -0.072 (inactive) | 2.06 | -1.29 (inactive) | 0.0425 | -0.82 | -0.452 | -0.227 | 1.23 | 0.17 | 0.865 | -0.864 (inactive) | -0.465 | -0.628 | -1.04 | -1.2 | -1.47 | -0.318
O=C(O)[C@H]1C[C@H]2C(=O)N[C@@H](Cc3ccccc3)C(=O)N2[C@H]1c1cccc(OCCO)c1 | 1.46 | 0.893 (inactive) | -1.11 (inactive) | -0.629 (inactive) | 2.14 | 0.446 (inactive) | 0.127 | 1.74 | 0.814 | 0.206 | 0.348 | 0.507 | 0.198 | -0.129 (inactive) | 0.986 | 0.874 | 0.391 | 1.2 | 1.17 | 0.206
CCOC(=O)C[C@H]1[C@H](OC(=O)c2cc3ccccc3oc2=O)[C@@H](NC(=O)c2ccc3ccccc3c2)c2cc(OCCCO)ccc2N1C(=O)Cc1ccc(OC)cc1 | 0.631 | 0.173 (inactive) | 0.106 (inactive) | -1.33 (inactive) | 2.48 | -0.436 (inactive) | -0.0359 | 0.405 | 0.872 | 0.0009 | 0.571 | -0.0385 | -0.0886 | -0.239 (inactive) | 0.576 | 0.162 | 0.34 | 1.18 | 0.427 | 0.237
C=C(/C(=C/C[C@@H](OC(=O)c1ccncc1)c1cccc(OCCO)c1)c1cnc2ccccc2c1)C(C)C | 1.55 | -2.06 (inactive) | -1.77 (inactive) | 1.29 (inactive) | 2.03 | 0.915 (inactive) | -0.0042 | 1.27 | 1.02 | 0.074 | 0.198 | 0.0215 | 0.415 | -0.537 (inactive) | 1.5 | 1.18 | 0.922 | 1.51 | 0.858 | 1.52
C=C(C)[C@@H]1CC=C(C(O)C2C=CC3C(=O)N(c4ccccc4)C(=O)C3N2Nc2ccc(C#N)cc2)CC1 (stereo not given in full) | 1.54 | 0.188 (inactive) | 0.369 (inactive) | 4.16 (inactive) | 3.33 | -1.9 (inactive) | 0.386 | 0.35 | 1.04 | 0.0717 | 1.31 | 0.327 | 1.15 | 0.857 (inactive) | 0.997 | 1.31 | 0.628 | 1.34 | -0.0273 | 0.749
COCCCNC(=O)[C@@]1(c2ccc([N+](=O)[O-])cc2)CC(=O)N(C(C)C)[C@@H]1c1ccc(CO)cc1 | 0.197 | -0.411 (inactive) | -0.46 (inactive) | -0.363 (inactive) | 0.15 | 0.409 (inactive) | 0.701 | -0.363 | -0.617 | -0.071 | 0.0788 | 0.46 | 0.8 | 0.0532 (inactive) | -0.512 | -0.63 | 0.608 | 0.373 | 0.289 | 1.07
CCOC(=O)C1=C[C@@H](C(C)(C)C)N(S(=O)(=O)c2ccc(C)cc2)[C@H]1c1ccccc1 | 1.22 | 0.826 (inactive) | 1.27 (inactive) | 1.41 (inactive) | 0.928 | -0.0247 (inactive) | 0.0194 | 0.576 | 1.07 | 0.124 | 0.104 | 1.44 | 1.22 | 1.07 (inactive) | 0.982 | 1.29 | 0.591 | 1.26 | 0.743 | 0.556
CCC(CC)C(O)C1C=CC2C(=O)N(c3ccccc3)C(=O)C2N1Nc1ccc([N+](=O)[O-])cc1 (stereo not given) | 1.53 | -0.255 (inactive) | 1.27 (inactive) | 1.28 (inactive) | 3 | -0.27 (inactive) | 0.323 | 0.0809 | 1.07 | 0.277 | 0.629 | 1.02 | 0.638 | -0.16 (inactive) | 0.632 | 1.21 | 0.102 | 0.393 | -0.351 | 0.761
